Experiment [1] deals with TRPC4 beta (transient receptor potential cation channel C4), mouse. Put plainly: activators of mouse TRPC4 channel, confirmation, cell-based, Fluo4 calcium, HEK293 TRPC4beta/mu-opioid, duplicates, 10 µM (AID 2426).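 On activation: percent rise of integrated ratio over buffer wells lacking compound which define 0%.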 Particulars: Fluo4 calcium fluorescence, at 10 µM; hits give high values.
Experiment [2] concerns transient receptor potential cation channel C4 beta (TRPC4), mouse. As to the kind of experiment: activators of mouse TRPC4 channel, confirmation, cell-based, second round, Fluo4, HEK293 TRPC4beta/mu-opioid, 1 µM (AID 2461;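 active means primary screen active and over 50% activation in each of two duplicate runs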). Conditions: Fluo4 calcium fluorescence, at 1 µM; hits give high values.
In experiment [3] the test system is TRPC4 (transient receptor potential cation channel C4 beta), mouse. Put plainly: positive allosteric modulators of mouse TRPC4, confirmation, cell-based, second round, Fluo-4, HEK293 TRPC4beta/mu-opioid, 1 µM (AID 2554;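 active means primary screen hit whose fluorescence ratio, in both repeats, exceeds the weak agonist control mean by 3 SD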). Particulars: DAMGO EC20, Fluo-4 calcium flux, at 1 µM; hits give high values.
Experiment [4] deals with TRPC4 beta (transient receptor potential cation channel C4), mouse. Put plainly: positive allosteric modulators of mouse TRPC4, confirmation, cell-based, Fluo-4, HEK293 TRPC4beta/mu-opioid (AID 2555;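 active means primary screen hit whose calcium fluorescence ratio, in both repeats, exceeds the weak agonist control mean by 3 SD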). Particulars: DAMGO EC20, Fluo-4 calcium flux, at 10 µM; hits give high values. On the technique in general: Calcium flux is commonly read through the fluorescence of an indicator in the cells.

The target of experiment [5] is Short transient receptor potential channel 4 (Mus musculus) (UniProt Q9QUQ5). Put plainly: inhibitors of mouse TRPC4 channel, confirmation, cell-based, Fluo4, HEK293 TRPC4beta/mu-opioid (AID 2636;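 active means calcium signal cut by more than 3 SD below the full-agonist control yet still positive, in both repeats and the earlier primary screen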). Particulars: DAMGO, Fluo4 calcium flux, at 10 µM; hits give high values.
For experiment [6] the target is unchanged. Put plainly: inhibitors of mouse TRPC4 channel, confirmation, cell-based, second round, Fluo4, HEK293 TRPC4beta/mu-opioid, 1 µM (AID 2637;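 active means calcium signal ratio cut to more than 3 SD under the fully stimulated control mean yet still positive, in both repeats and the primary screen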). Conditions: Fluo4 calcium flux, DAMGO, at 1 µM; hits give high values.
Experiment [7] shares this target. As to the kind of experiment: mouse TRPC4 channel activators, dose response, cell-based, HEK293 TRPC4/mu-opioid, Fluo-4 calcium (AID 434937;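 active means primary screen activator hit with a dose response curve and TRPC4 channel activation at any tested dose; inactive means no activation, no dose response, or not a primary hit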).
The target is the same in experiment [8]. Put plainly: TRPC4 positive allosteric modulators, dose response, cell-based, HEK293 TRPC4/mu-opioid, Fluo-4 calcium, EC20 DAMGO (AID 434941;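 active means earlier screen potentiator hit that boosts the TRPC4 ion channel at some dose, with a dose response; inactive means no potentiation, no dose response, or not a prior hit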;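 further: calcium entry triggered by an EC20 dose of DAMGO at the co-expressed mu-opioid receptor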).
Experiment [9] shares this target. Put plainly: mouse TRPC4 channel inhibitors, dose response, cell-based, HEK293 TRPC4/mu-opioid, Fluo-4 calcium (AID 434942;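 active means primary screen inhibitor hit that blocks the TRPC4 channel at some tested dose, yielding a dose curve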).
Experiment [10] deals with Short transient receptor potential channel 6 (Mus musculus) (UniProt Q61143). As to the kind of experiment: inhibition of mouse TRPC6 channel, confirmation, selectivity assay for TRPC4 inhibitor project, cell-based, HEK293, membrane potential dye, duplicate (AID 434948;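 active means active in primary screen and both duplicates, each dropping signal beyond three positive-control SD with fluorescence still positive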). Particulars: HEK293 TRPC6, membrane potential dye fluorescence, at 10 µM, stimulated with maximal-effect acetylcholine; hits give high values.

For experiment [11] the target is unchanged. As to the kind of experiment: activation of mouse TRPC6 channel, confirmation, selectivity assay for TRPC4 activator project, cell-based, HEK293, membrane potential dye, duplicate (AID 434950;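 active means membrane potential signal rise above negative control mean plus 3 SD in both duplicates, also active in the earlier TRPC4 screen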;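 on activation: 0% = buffer only wells and 100% = acetylcholine maximal-effect wells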). Conditions: HEK293 TRPC6, membrane potential fluorescence, at 10 µM; hits give high values.
The target is the same in experiment [12]. Put plainly: TRPC6 potentiation by TRPC4 potentiator hits, confirmation, selectivity assay for TRPC4 potentiator project, HEK293 cells, membrane potential dye, duplicate (AID 434952;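 active means compound raising the membrane signal above positive-control mean plus 3 SD in both repeats, and a primary screen hit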). Particulars: HEK293 TRPC6, membrane potential dye fluorescence, at 10 µM, maximal acetylcholine added after compound; hits give high values.
Experiment [13] has as its target Short transient receptor potential channel 4 (Mus musculus) (UniProt Q9QUQ5). As to the kind of experiment: calcium flux activators in TRPC4/5HT1a cells, counter-screen for TRPC4 activator project, cell-based, second counter screen, HEK293 TRPC4/5HT1a, Fluo-4 (AID 434977;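 active means calcium signal rise above buffer-control mean plus 5 SD in both duplicates, and also a hit in the primary screen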). Conditions: Fluo-4 calcium flux, at 10 µM; hits give high values.
Experiment [14] is described as follows: calcium flux inhibitors in TRPC4/5HT1a cells, confirmation, counter-screen for TRPC4 inhibitor project, cell-based, second counter screen, HEK293 TRPC4/5HT1a, Fluo-4 (AID 434978;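 active means primary screen active whose calcium signal fell more than 3 SD beyond the full-serotonin control mean in both duplicate plates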;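 further: serotonin given first at submaximal then at maximal dose after compound preincubation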). Particulars: Fluo-4 calcium flux, at 10 µM, serotonin added to trigger calcium flux; hits give high values.
For experiment [15], the system named is TRPC4 (mouse), co-expressed with 5HT1a in HEK293. Put plainly: calcium flux potentiators in TRPC4/5HT1a cells, confirmation, counter-screen for TRPC4 potentiator project, cell-based, second counter screen, HEK293 TRPC4/5HT1a, Fluo-4 (AID 434979;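 active means signal rise over 3 SD above mean of control wells given weak agonist, in both repeats and first screen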). Conditions: Fluo-4 calcium flux, at 10 µM, serotonin added at its EC20 dose; hits give high values.
A short description of experiment [16]: calcium flux activation in mu-opioid HEK293 cells, confirmation, counter-screen for TRPC4 activator project, cell-based, HEK293 mu-opioid receptor line (AID 449723;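 active means hit in primary screen, with calcium signal over 5 SD above buffer well mean in both duplicates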;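 further: counter screen cells carry the mu-opioid receptor alone and lack TRPC4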). Conditions: Fluo-4 calcium fluorescence, at 10 µM; hits give high values.
A short description of experiment [17]: calcium flux enhancement in mu-opioid HEK293 cells, confirmation, counter-screen for TRPC4 allosteric potentiator project, cell-based, HEK293 mu-opioid receptor line (AID 449724;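 active means calcium signal rise more than 3 SD above the low-dose agonist control mean, in both duplicate plates and the primary screen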;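 further: HEK293 cells carrying mu-opioid receptor only with no TRPC4 channel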). Particulars: Fluo-4 calcium flux, at 10 µM, compound added before EC20 DAMGO stimulus; hits give high values.

For part of these data: Measured potencies and affinities stand elsewhere. The source made the active and inactive calls.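 How the source made its calls, unless noted: active means fluorescence ratio normalized to control raised more than 50% in primary screen plus both repeat runs; inactive means the rest.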

Short transient receptor potential channel 4 (Mus musculus), sequence (Q9QUQ5 whole entry, looked up): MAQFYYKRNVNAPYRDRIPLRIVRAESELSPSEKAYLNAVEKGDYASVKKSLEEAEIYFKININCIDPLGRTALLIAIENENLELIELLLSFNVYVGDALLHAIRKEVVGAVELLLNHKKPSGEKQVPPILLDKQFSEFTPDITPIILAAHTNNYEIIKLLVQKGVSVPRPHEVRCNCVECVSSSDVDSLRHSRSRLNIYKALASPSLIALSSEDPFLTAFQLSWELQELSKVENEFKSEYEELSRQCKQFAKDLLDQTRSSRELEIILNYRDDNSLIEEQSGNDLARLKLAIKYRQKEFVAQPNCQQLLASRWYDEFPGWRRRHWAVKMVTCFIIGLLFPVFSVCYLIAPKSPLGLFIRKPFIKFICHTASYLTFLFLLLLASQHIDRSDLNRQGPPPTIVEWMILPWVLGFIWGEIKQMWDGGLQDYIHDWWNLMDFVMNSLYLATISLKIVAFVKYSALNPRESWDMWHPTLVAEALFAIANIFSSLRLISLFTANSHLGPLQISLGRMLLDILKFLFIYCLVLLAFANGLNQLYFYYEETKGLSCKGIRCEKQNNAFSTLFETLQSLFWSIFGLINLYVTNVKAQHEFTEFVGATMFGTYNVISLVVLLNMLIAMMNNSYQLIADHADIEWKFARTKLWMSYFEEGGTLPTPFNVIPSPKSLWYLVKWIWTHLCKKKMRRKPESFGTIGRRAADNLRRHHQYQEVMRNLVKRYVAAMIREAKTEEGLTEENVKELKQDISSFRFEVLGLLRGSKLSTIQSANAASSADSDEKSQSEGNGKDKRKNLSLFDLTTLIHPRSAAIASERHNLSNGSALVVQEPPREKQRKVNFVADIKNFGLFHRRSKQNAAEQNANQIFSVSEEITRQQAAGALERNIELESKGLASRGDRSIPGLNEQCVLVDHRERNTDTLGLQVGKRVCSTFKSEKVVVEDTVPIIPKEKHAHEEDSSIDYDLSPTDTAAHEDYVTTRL
Short transient receptor potential channel 6 (Mus musculus), sequence (Q61143 whole entry, looked up): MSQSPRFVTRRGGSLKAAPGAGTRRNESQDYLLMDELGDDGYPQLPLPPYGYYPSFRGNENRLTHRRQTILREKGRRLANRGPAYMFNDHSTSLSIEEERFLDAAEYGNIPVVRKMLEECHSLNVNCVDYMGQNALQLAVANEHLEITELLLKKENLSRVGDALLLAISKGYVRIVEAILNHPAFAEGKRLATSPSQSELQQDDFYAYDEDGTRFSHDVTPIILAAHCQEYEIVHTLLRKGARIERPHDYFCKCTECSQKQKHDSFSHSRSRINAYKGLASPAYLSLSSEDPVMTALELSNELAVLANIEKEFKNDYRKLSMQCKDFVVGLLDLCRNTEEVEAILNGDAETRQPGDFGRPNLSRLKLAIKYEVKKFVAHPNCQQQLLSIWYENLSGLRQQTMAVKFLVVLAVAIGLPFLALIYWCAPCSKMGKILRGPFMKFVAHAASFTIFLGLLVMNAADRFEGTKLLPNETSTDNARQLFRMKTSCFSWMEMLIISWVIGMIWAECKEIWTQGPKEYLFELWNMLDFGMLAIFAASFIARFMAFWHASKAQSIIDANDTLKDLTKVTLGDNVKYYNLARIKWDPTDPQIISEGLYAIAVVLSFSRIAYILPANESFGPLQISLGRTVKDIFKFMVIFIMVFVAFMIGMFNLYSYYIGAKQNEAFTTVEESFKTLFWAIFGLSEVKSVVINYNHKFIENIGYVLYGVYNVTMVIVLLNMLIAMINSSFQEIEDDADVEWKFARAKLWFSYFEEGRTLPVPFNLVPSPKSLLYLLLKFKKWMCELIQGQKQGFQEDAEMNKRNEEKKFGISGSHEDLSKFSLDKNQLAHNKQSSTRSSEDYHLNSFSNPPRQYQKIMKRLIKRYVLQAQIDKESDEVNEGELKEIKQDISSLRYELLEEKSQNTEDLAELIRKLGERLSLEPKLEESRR

As to `CC[n+]1c(/C=C/c2ccc(OC(C)=O)c(OC)c2)ccc2ccccc21`, the result in [1], in [2], in experiment [3], in experiment [4], in [5] and in experiment [6] was inactive. Moreover, the result in experiment [7], in experiment [8], in experiment [9], in [10], in experiment [11] and in experiment [12] was inactive. The result in experiment [13], in experiment [14], in experiment [15], in experiment [16] and in experiment [17] was inactive.
On to `O=C(OCCCCN1C(=O)c2ccccc2C1=O)c1ccc(S(=O)(=O)N2CCCC2)cc1`, for which the outcome in experiment [1], in experiment [2], in experiment [3], in experiment [4], in experiment [5] and in experiment [6] was inactive. Besides, the outcome in experiment [7], in experiment [8], in [9], in experiment [10], in experiment [11] and in experiment [12] was inactive. Moreover, the outcome in [13], in experiment [14], in experiment [15], in [16] and in experiment [17] was inactive.
By inhibition is commonly meant the relative decrease from the control value, in per cent. In the case of `COC(=O)/C=C1\SC(=NC(=O)c2cccc(Cl)c2)NC1=O`, the result in [1], in experiment [2], in experiment [3], in experiment [4], in experiment [6] and in experiment [7] was inactive. In addition, the result in experiment [8], in experiment [9], in [10], in experiment [11], in [12] and in [13] was inactive. Moreover, the result in experiment [14], in experiment [15], in [16] and in experiment [17] was inactive. For the same compound, in experiment [5], the inhibition was 76% (active).
With `c1ccc(Nc2c3c(nc4ccccc24)CCC3)cc1`, the result in [1], in experiment [2], in experiment [3], in experiment [4], in experiment [5] and in [6] was inactive. Besides, the outcome in experiment [7], in experiment [8], in [9], in experiment [10], in experiment [11] and in [12] was inactive. Also, the result in experiment [13], in experiment [14], in experiment [15], in experiment [16] and in experiment [17] was inactive.
Take `COc1ccc(CCN(C)C(=O)c2cc(S(=O)(=O)N3CCCCC3)ccc2Cl)cc1OC`: the outcome in [1], in [2], in experiment [3], in experiment [4], in experiment [5] and in experiment [6] was inactive. The result in experiment [7], in [8], in experiment [9], in experiment [10], in experiment [11] and in experiment [12] was inactive. The result in experiment [13], in experiment [14], in experiment [15], in experiment [16] and in experiment [17] was inactive.
`O=C(NCC(c1ccco1)N1CCc2ccccc2C1)c1ccc(F)cc1` (stereo not given): the result in experiment [1], in [2], in experiment [3], in [4], in [5] and in experiment [6] was inactive. Also, the outcome in experiment [7], in experiment [8], in experiment [9], in [10], in experiment [11] and in experiment [12] was inactive. Besides, the result in experiment [13], in experiment [14], in [15], in experiment [16] and in experiment [17] was inactive.
On to `Cc1cc(OCC(=O)N2CCCC2)cc(C)c1Cl`, for which the outcome in experiment [1], in experiment [2], in experiment [3], in experiment [4], in experiment [5] and in experiment [6] was inactive. In addition, the outcome in [7], in experiment [8], in experiment [9], in experiment [10], in experiment [12] and in experiment [13] was inactive. Besides, the outcome in experiment [14], in [15], in [16] and in [17] was inactive. Moreover, the activation in experiment [11] was 38% (active).
As to `COC(=O)[C@@]12CCCCN1[C@H](c1ccc(-c3ccc(C(C)=O)cc3)cc1)[C@@H]1C(=O)N(C)C(=O)[C@@H]12`, the result in experiment [1], in experiment [2], in [3], in experiment [4], in experiment [5] and in experiment [6] was inactive. Moreover, the result in experiment [7], in [8], in experiment [9], in [10], in experiment [11] and in experiment [12] was inactive. Besides, the result in experiment [13], in experiment [14], in [15], in experiment [16] and in experiment [17] was inactive.
Turning to `CCOc1ccc2ccccc2c1/C=N/NC(=O)c1cc(C)[nH]n1`, the outcome in experiment [1], in experiment [2], in experiment [3], in [4], in experiment [5] and in experiment [6] was inactive. Also, the result in experiment [7], in experiment [8], in experiment [9], in [10], in experiment [11] and in experiment [12] was inactive. In addition, the result in [13], in experiment [14], in [15], in experiment [16] and in experiment [17] was inactive.
Take `CC(C)(C)n1cnc2cc(NCc3ccc(Br)cc3)ccc21`: the result in [1], in experiment [2], in experiment [3], in [4], in experiment [5] and in experiment [6] was inactive. Further, the outcome in [7], in [8], in experiment [9], in experiment [10], in [11] and in experiment [12] was inactive. For the same compound, the result in [13], in experiment [14], in [16] and in experiment [17] was inactive. In experiment [15], the potentiation was 8.63% (active).
For the compound `CN(C)CCCNc1c2c(nc3cc(-c4cccc(F)c4)nn13)CCC2`, the activation in [1] is 81% (active). Moreover, the result in experiment [2], in experiment [3], in experiment [4], in [5], in experiment [6] and in [7] was inactive. The result in [8], in experiment [9], in experiment [10], in [11], in [12] and in [13] was inactive. Moreover, the outcome in [14], in experiment [15], in [16] and in experiment [17] was inactive.
On to `O=C(c1ccccc1)c1coc2ccc(O)c(CN3CCOCC3)c12`, for which the result in [1], in [2], in experiment [3], in experiment [4], in [5] and in experiment [6] was inactive. In addition, the result in experiment [7], in experiment [8], in experiment [9], in experiment [10], in [11] and in [12] was inactive. Further, the result in experiment [13], in experiment [14], in [15], in experiment [16] and in experiment [17] was inactive.
On to `CCOC(=O)c1c(NC(=O)C2CCCO2)sc2c1CCC2` (stereo not given), for which the result in [1], in experiment [2], in experiment [3], in [5], in experiment [6] and in experiment [7] was inactive. The result in [8], in [9], in experiment [10], in experiment [11], in experiment [12] and in [13] was inactive. In addition, the result in [14], in [16] and in experiment [17] was inactive. The potentiation is 40% (active) in experiment [4] and 47.8% (active) in [15].
As to `CN(CC(=O)Nc1ccc(F)cc1)C(=O)COC(=O)c1ccccc1`, the result in experiment [1], in experiment [2], in [5], in experiment [6], in experiment [7] and in experiment [8] was inactive. The outcome in [9], in experiment [10], in experiment [11], in experiment [12], in [13] and in experiment [14] was inactive. The outcome in experiment [16] and in experiment [17] was inactive. Also, the figures for the potentiation in experiment [3], in experiment [4] and in experiment [15] were 27% (active), 25% (active) and 23.8% (active), respectively.
For the compound `CCC(CC)c1nnc(NC(=O)c2c(C)nn(Cc3ccccc3Cl)c2C)s1`, the result in [1], in experiment [2], in [3], in experiment [4], in experiment [5] and in [6] was inactive. Besides, the outcome in [7], in [8], in experiment [9], in experiment [10], in [11] and in experiment [12] was inactive. Further, the result in experiment [13], in experiment [14], in [16] and in experiment [17] was inactive. Moreover, in [15], the potentiation is 36.2% (active).

(Values after PubChem BioAssay.)
